Experimental data published in PubChem BioAssay (EPA / NIEHS).
Some compounds were tested as several samples or in several runs, with calls that do not always agree. Calls of active or inactive are those of the source. Rule for the calls: active = hit-call score of the fitted dose curve at least 0.9, where 1 is the maximum; inactive = score below 0.9.

Key:
[1] = read-out: Matrix Metallopeptidase 1 (MMP1), MMP1 (gene 4312); assay: BSK_BE3C_MMP1: BioMAP Diversity Plus: BE3C Assay for Matrix Metallopeptidase 1 (MMP1) Biomarker Activity (AID 2283024); conditions: primary human bronchial epithelial cells; actives raise or lower the signal
Outline: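 Human primary bronchial epithelial cells (BE3C system) dosed for 24 h; MMP-1 quantified by ELISA. Bidirectional fit against DMSO; cytotoxicity tracked in parallel cultures by SRB total-protein staining.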

[2] = BSK_3C_Vis: BioMAP Diversity Plus: 3C Assay for Morphology Visualization (AID 2283025); conditions: primary human endothelial cells (HUVEC);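 note: fitted both ways so gain or loss versus DMSO counts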;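 for AC50: light microscopy image of cell morphology used as background control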
Outline: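 Human umbilical vein endothelial cell morphology was inspected by light microscopy 24 h after chemical dosing; scored bidirectionally relative to DMSO.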

[3] = read-out: Pselectin, SELP (gene 6403); assay: BSK_4H_Pselectin: BioMAP Diversity Plus: 4H Assay for Pselectin Biomarker Activity (AID 2283026); conditions: primary human endothelial cells (HUVEC); actives raise or lower the signal
Outline: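 Primary human umbilical vein endothelial cells were treated 24 h, and cell-surface P-selectin was then quantified by ELISA. Bidirectional fit versus DMSO; cytotoxicity checked in parallel cultures by SRB total-protein staining.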

[4] = BSK_4H_SRB: Viability Assessment in the BioMAP Diversity Plus: 4H Assay (AID 2283027); conditions: primary human endothelial cells (HUVEC)
Outline: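 Human umbilical vein endothelial cells were dosed with chemical and, after 24 h, fixed with 10% TCA, stained with 0.1% sulforhodamine B, and read at 560 nm to give total protein as a cytotoxicity measure. Bidirectional fitting relative to DMSO control.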

[5] = BSK_BE3C_SRB: Viability Assessment in the BioMAP Diversity Plus: BE3C Assay (AID 2283028); conditions: primary human bronchial epithelial cells
Outline: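 Human primary bronchial epithelial cells were exposed to test chemicals for 24 h. Total protein in parallel cultures was then measured by staining with 0.1% sulforhodamine B after 10% TCA fixation, with absorbance read at 560 nm. Activity was fitted bidirectionally against DMSO.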

[6] = read-out: Thrombomodulin, THBD (gene 7056); assay: BSK_3C_Thrombomodulin: BioMAP Diversity Plus: 3C Assay for Thrombomodulin Biomarker Activity (AID 2283029); conditions: primary human endothelial cells (HUVEC); actives raise or lower the signal
Outline: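 Human umbilical vein endothelial cells were exposed to chemicals for 24 h; cell-surface thrombomodulin quantified by ELISA, with bidirectional fitting against DMSO baseline.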

[7] = read-out: Urokinase-type plasminogen activator receptor (uPAR), PLAUR (gene 5329); assay: BSK_4H_uPAR: BioMAP Diversity Plus: 4H Assay for Urokinase-type plasminogen activator receptor (uPAR) Biomarker Activity (AID 2283030); conditions: primary human endothelial cells (HUVEC); actives raise or lower the signal
Outline: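 Primary human umbilical vein endothelial cells were exposed to chemical for 24 h before cell-surface uPAR was quantified by ELISA. Activity was fitted bidirectionally against the DMSO negative control baseline.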

[8] = read-out: Vascular endothelial growth factor receptor 2 (Homo sapiens) (UniProt P35968); assay: BSK_4H_VEGFRII: BioMAP Diversity Plus: 4H Assay for Vascular endothelial growth factor receptor 2 (VEGFR2) Biomarker Activity (AID 2283031); conditions: primary human endothelial cells (HUVEC); actives raise or lower the signal
Outline: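 Primary human umbilical vein endothelial cells in the BioMAP 4H system were dosed with test chemical, and 24 h later VEGFRII was measured by ELISA. Activity was fitted bidirectionally against DMSO as negative control and baseline.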

[9] = read-out: Human Leukocyte Antigen - DR isotype (HLADR), HLA-DRA (gene 3122); assay: BSK_BE3C_HLADR: BioMAP Diversity Plus: BE3C Assay for Human Leukocyte Antigen - DR isotype (HLADR) Biomarker Activity (AID 2283032); conditions: primary human bronchial epithelial cells; actives raise or lower the signal
Outline: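 Human primary bronchial epithelial cells (BE3C system) exposed to compound for 24 hours; cell-surface HLA-DR measured by ELISA, fitted bidirectionally relative to DMSO. Total protein by SRB in parallel cultures tracked cytotoxicity.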

[10] = read-out: Vascular cell adhesion molecule 1 (VCAM1), VCAM1 (gene 7412); assay: BSK_4H_VCAM1: BioMAP Diversity Plus: 4H Assay for Vascular cell adhesion molecule 1 (VCAM1) Biomarker Activity (AID 2283033); conditions: primary human endothelial cells (HUVEC); actives raise or lower the signal
Outline: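 Primary human umbilical vein endothelial cells, 4H stimulation system, treated for 24 h; cell-surface VCAM-1 quantified by ELISA. Bidirectional fitting against DMSO; cytotoxicity tracked by SRB total-protein staining in parallel cultures.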

[11] = read-out: Interferon-gamma inducible Protein 10 (IP10), CXCL10 (gene 3627); assay: BSK_BE3C_IP10: BioMAP Diversity Plus: BE3C Assay for Interferon-gamma inducible Protein 10 (IP10) Biomarker Activity (AID 2283034); conditions: primary human bronchial epithelial cells; actives raise or lower the signal
Outline: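 Primary human bronchial epithelial cells, with IP-10 measured by ELISA 24 hours after chemical dosing. Bidirectional fit against DMSO; cytotoxicity checked by SRB total protein staining in parallel cultures.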

[12] = read-out: Monokine induced gamma interferon (MIG), CXCL9 (gene 4283); assay: BSK_BE3C_MIG: BioMAP Diversity Plus: BE3C Assay for Monokine induced gamma interferon (MIG) Biomarker Activity (AID 2283035); conditions: primary human bronchial epithelial cells; actives raise or lower the signal;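 note: MIG protein measured by ELISA in BE3C cultures after 24 h of dosing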
Outline: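 ELISA read-out of MIG in human lung bronchial epithelial primary cultures, 24 h post-dosing. Bidirectional curve fit vs DMSO baseline.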

[13] = read-out: Plasminogen activator inhibitor-1 (PAI1), SERPINE1 (gene 5054); assay: BSK_BE3C_PAI1: BioMAP Diversity Plus: BE3C Assay for Plasminogen activator inhibitor-1 (PAI1) Biomarker Activity (AID 2283037); conditions: primary human bronchial epithelial cells; actives raise or lower the signal
Outline: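 Primary human bronchial epithelial cells (BE3C system) exposed 24 h; PAI-1 quantified by ELISA. Parallel sulforhodamine B staining of total protein flags cytotoxicity. Bidirectional fit versus DMSO.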

[14] = read-out: urokinase plasminogen activator (uPA), PLAU (gene 5328); assay: BSK_BE3C_uPA: BioMAP Diversity Plus: BE3C Assay for urokinase plasminogen activator (uPA) Biomarker Activity (AID 2283038); conditions: primary human bronchial epithelial cells; actives raise or lower the signal;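 note: uPA protein level quantified by ELISA in cell cultures; uPA read one day after compound addition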
Outline: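 Human primary bronchial epithelial cells were exposed to chemical for 24 h, then uPA levels were measured by ELISA. Responses were fitted bidirectionally against DMSO as negative control and baseline. Parallel SRB staining of total protein gauged overt cytotoxicity.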

[15] = read-out: Urokinase-type plasminogen activator receptor (uPAR), PLAUR (gene 5329); assay: BSK_BE3C_uPAR: BioMAP Diversity Plus: BE3C Assay for Urokinase-type plasminogen activator receptor (uPAR) Biomarker Activity (AID 2283039); conditions: primary human bronchial epithelial cells; actives raise or lower the signal;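 note: cells exposed to compound for one day before measurement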
Outline: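 Primary human bronchial epithelial cells dosed for 24 h; uPAR quantified by ELISA with bidirectional fitting against DMSO. Overt cytotoxicity assessed in parallel cultures by SRB total-protein staining (0.1% SRB, 560 nm).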

[16] = read-out: Interleukin-6 (IL6), IL6 (gene 3569); assay: BSK_CASM3C_IL6: BioMAP Diversity Plus: CASM3C Assay for Interleukin-6 (IL6) Biomarker Activity for (AID 2283040); conditions: primary human coronary artery smooth muscle cells; actives raise or lower the signal
[17] = read-out: Tissue plasminogen activator (tPA), PLAT (gene 5327); assay: BSK_BE3C_tPA: BioMAP Diversity Plus: BE3C Assay for Tissue plasminogen activator (tPA) Biomarker Activity (AID 2283041); conditions: primary human bronchial epithelial cells; actives raise or lower the signal;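 note: tPA level quantified by ELISA one day after compound addition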
Outline: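 Primary human bronchial epithelial cells in the BE3C system, exposed to compound for 24 h. tPA was quantified by ELISA; DMSO served as baseline, with gain or loss of signal fitted. Cytotoxicity checked in parallel cultures by SRB total-protein staining.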

[18] = read-out: Interleukin-8 (IL8), CXCL8 (gene 3576); assay: BSK_CASM3C_IL8: BioMAP Diversity Plus: CASM3C Assay for Interleukin-8 (IL8) Biomarker Activity (AID 2283042); conditions: primary human coronary artery smooth muscle cells; actives raise or lower the signal;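 note: IL-8 protein level quantified by ELISA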
[19] = read-out: Human Leukocyte Antigen - DR isotype (HLADR), HLA-DRA (gene 3122); assay: BSK_CASM3C_HLADR: BioMAP Diversity Plus: CASM3C Assay for Human Leukocyte Antigen - DR isotype (HLADR) Biomarker Activity (AID 2283043); conditions: primary human coronary artery smooth muscle cells; actives raise or lower the signal;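 note: cell-surface HLA-DR protein level quantified by ELISA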
[20] = read-out: Transforming growth factor beta 1 (TGFb1), TGFB1 (gene 7040); assay: BSK_BE3C_TGFb1: BioMAP Diversity Plus: BE3C Assay for Transforming growth factor beta 1 (TGFb1) Biomarker Activity (AID 2283036); conditions: primary human bronchial epithelial cells; actives raise or lower the signal
Outline: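 Primary human bronchial epithelial cells dosed with chemical; TGF-b1 measured by ELISA 24 h after dosing. Bidirectional curve fitting against DMSO negative control; SRB total-protein staining in parallel cultures gauged cytotoxicity.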

Measured: AC50

O=C(O)COc1cc(Cl)c(Cl)cc1Cl
not listed: [20]
inactive: all other assays above

Cc1cc(Cl)ccc1N
active: [13] 3.97 µM
not listed: [20]
inactive: all other assays above

CC(C)(COCC1CO1)COCC1CO1 (stereo unspecified)
not listed: [9] | [20]
inactive: all other assays above

Oc1ccc(Cc2ccc(O)cc2)cc1
not listed: [3]
inactive: all other assays above

CCCCCCCCCCCCN(C)C
inactive: all assays above

Cc1c([N+](=O)[O-])c(C)c([N+](=O)[O-])c(C(C)(C)C)c1[N+](=O)[O-]
active: [1] 7.08 µM | [2] 37.4 µM
not listed: [9] | [20]
inactive: all other assays above

CC1(C)[C@H](C(=O)O[C@H](C#N)c2cccc(Oc3ccccc3)c2)[C@@H]1/C=C(\Cl)C(F)(F)F
inactive: [1] | [2] | [4] | [5] | [6] | [7] | [8] | [10] | [11] | [12] | [13] | [14] | [15] | [16] | [17] | [18] | [19]
active: [1] 0.0142 µM
